Assay [1] can be described thus: inhibitors of TNFa-induced NFkB p65 translocation, primary screen, imaging, HUVEC, MLSMR starter and 10KST1 sets (AID 438;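 active means inhibition above 20% together with a positive visual image hit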;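 further: compound added about 3h40 before a 20 min TNFalpha stimulation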;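 on inhibition: signal is the nuclear over cytoplasmic p65 intensity ratio per well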). The note with it: HUVEC TNFa-induced p65 nuclear translocation; cell count: measured here: nuclei count (cytotoxicity indicator), at 2.08 µM; inhibition: at 2 µM, stronger effect = higher value, 0% TNFa-plus-vehicle, 100% no-TNFa wells.
The nature of assay [2]: reduction of polyQ htt aggregates in cells – imaging, exon1htt(103Q)mCFP cells, high-content imaging, primary screen (AID 483;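 active means visual image review flags a hit and inhibition of aggregation exceeds 20%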;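 further: compound exposure lasted 3 days before fixation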;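 on nuclei count: percent of the per-plate median nuclei count of sample wells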). The note with it: exon1htt(103Q)mCFP cell line, aggregate imaging, at 2 µM; inhibition of aggregation: stronger effect = higher value; nuclei count: measured here: cell count, toxicity.
Assay [3] in a line: endothelial E-selectin expression blockers – imaging, HUVEC, immunofluorescence, MLSMR starter and 10KST1 sets, primary screen (AID 487;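 active means visually confirmed hit in the image check and inhibition above 20%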;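 on inhibition: signal is fraction of cell area covered by stained E-selectin grains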;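 on nuclei count: 100% = median nuclei count of all wells on the same plate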). The note with it: HUVEC TNFalpha-induced E-selectin immunofluorescence imaging, at 2 µM; inhibition: stronger effect = higher value; nuclei count: measured here: cell number, toxicity.
The nature of assay [4]: Primary imaging screen for DUSP6 inhibitors that restore phospho-Erk in transfected HeLa cells, chemical complementation (AID 609;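 active means compounds giving at least 50% inhibition in the cell-based MKP-3 phosphatase rescue imaging test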;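 on inhibition: phospho-Erk level distribution per well compared with pooled transfected vehicle control wells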). As to conditions: HeLa MKP-3 transfected, phospho-Erk imaging KS statistic, at 10 µM, cells stimulated with TPA for 15 min.
In assay [5] the target is Dual specificity protein phosphatase 6 (Homo sapiens) (UniProt Q16828). The assay is described as above. As to conditions: HeLa MKP-3 transfected, phospho-Erk imaging KS statistic; at 10 µM; stronger effect = higher value; cells stimulated with TPA for 15 min.
The target in assay [6] is Voltage-gated potassium channel subunit beta-2 (Rattus norvegicus) (UniProt P62483). The assay can be described thus: inhibitors of rat Kvbeta2 reductase activity – biochemical, NADPH fluorescence, primary screen (AID 622;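 active means fluorescence slope higher than the sample average by over 3 SD, cut at about -0.22 in these data, passing the limit was not always enough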;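 further: slope of raw intensity against log time taken from 70 to 1610 s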). As to conditions: recombinant KvBeta, 4-cyanobenzaldehyde reduction, at 10 µM, stronger effect = higher value.
Assay [7] has the same target. Description: enhancers of rat Kvbeta2 NADPH turnover – biochemical, NADPH fluorescence, primary screen (AID 623;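 active means NADPH fluorescence slope more negative than the mean of all samples by about 3 SD, 99.7% confidence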;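 further: fluorescence intensity change per second fitted from 20 to 320 s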). As to conditions: Recombinant KvBeta, NADPH fluorescence decrease slope, 10 min; at 10 µM; stronger effect = lower value.
Assay [8] concerns the target Alpha-2C adrenergic receptor (Homo sapiens) (UniProt P18825). Description: compounds altering alpha2C-coupled GIRK flux – cell-based, HEK293 alpha2C/GIRK1/2, thallium flux, primary screen (AID 624;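 active means fluorescence slope after compound addition differing from the mean of all screened samples at 99.7% confidence, in either direction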;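 further: slope of fluorescence ratio to pre-addition baseline per second over 15 to 24 s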). As to conditions: thallium flux BTC fluorescence, at 10 µM, actives lie on both sides.
Assay [9] has as its target Muscarinic acetylcholine receptor M4 (Homo sapiens) (UniProt P08173). The assay can be described thus: M4-linked GIRK flux change, two-sided – cell-based, HEK293 M4/GIRK, thallium flux, BTC-AM, M4 allosteric agonist project, primary screen (AID 625;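 active means fluorescence slope after compound addition differing from the mean of all tested samples at 99.7% confidence, mostly higher but some lower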;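 further: thallium influx through GIRK channels coupled to M4 in HEK293 cells with BTC-AM dye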). The note with it: at 10 µM, actives lie on both sides.
Assay [10] is described as follows: inhibitors of larval lipid processing in zebrafish, primary screen, whole organism, PED6 fluorescence, gall bladder and intestine (AID 686;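 active means a full or partial loss of lipid-probe fluorescence in the fish gall bladder, intestine or both, judged by eye; inactive means no fluorescence loss, or compound toxic to the fish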;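 further: larvae 5 to 7 days old with five fish per well; signal comes from phospholipase A2 cleavage of quenched PED6 carried via bile; overnight exposure to compound and PED6 before scoring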). The note with it: Zebrafish larvae PED6 lipid processing, fluorescence scoring; screened at 20 µM (by protocol).
Assay [11] can be described thus: loss of swimming-algae plug formation – whole organism, Chlamydomonas reinhardtii, WT vs cilia-less mutant, absorbance, 96-well, primary screen (AID 463189).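 Further: 0% = wild type cc124 cells in DMSO and 100% = ciliumless bld1 mutant cells.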 The note with it: Chlamydomonas reinhardtii gravitaxis, OD600 absorbance, 2 days; at 10 µM; stronger effect = higher value.
Assay [12] can be described thus: blockers of RIG-like receptor reporter activation – cell-based, Sendai virus stimulus, luciferase, 10K MLSCN set, TLR/RLR signaling modifier project, primary screen (AID 602276;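 active means inhibition at or above 50% at 10 µM; inactive means inhibition below 50%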;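 further: firefly luciferase from ISG56 promoter only with Renilla not read in this screen; 0% = Sendai virus plus DMSO and 100% = medium plus DMSO without virus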). The note with it: HEK293 RL24 IRF3 luciferase reporter, at 10 µM, stronger effect = higher value.
Assay [13] in a line: TLR3 IRF3 reporter activation blockers – cell-based, poly I:C stimulus, luciferase, 10K MLSCN set, primary screen (AID 602277;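 active means inhibition of the reporter signal at or above 50%; inactive means inhibition below 50%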). The note with it: HEK293-TLR3 RL24 IRF3 luciferase reporter, at 10 µM, stronger effect = higher value. Background: Reporter assays use an easily measured gene product as a stand-in for the process of interest.
The mark [14] stands for this setting: measured here: cell density z-score.
[15] abbreviates: measured here: nuclear c-Myc green intensity z-score.
Setting [16] is: measured here: nuclear pErk red intensity z-score, stronger effect = higher value.

The source made the active and inactive calls.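 How the source made its calls, unless noted: active means inhibition at or above 50% relative to wild type and mutant plate controls; inactive means inhibition below 50%.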

Usually inhibition stands for the drop in the measured response relative to a control, in per cent.

Muscarinic acetylcholine receptor M4 (Homo sapiens), sequence (P08173 whole entry, looked up): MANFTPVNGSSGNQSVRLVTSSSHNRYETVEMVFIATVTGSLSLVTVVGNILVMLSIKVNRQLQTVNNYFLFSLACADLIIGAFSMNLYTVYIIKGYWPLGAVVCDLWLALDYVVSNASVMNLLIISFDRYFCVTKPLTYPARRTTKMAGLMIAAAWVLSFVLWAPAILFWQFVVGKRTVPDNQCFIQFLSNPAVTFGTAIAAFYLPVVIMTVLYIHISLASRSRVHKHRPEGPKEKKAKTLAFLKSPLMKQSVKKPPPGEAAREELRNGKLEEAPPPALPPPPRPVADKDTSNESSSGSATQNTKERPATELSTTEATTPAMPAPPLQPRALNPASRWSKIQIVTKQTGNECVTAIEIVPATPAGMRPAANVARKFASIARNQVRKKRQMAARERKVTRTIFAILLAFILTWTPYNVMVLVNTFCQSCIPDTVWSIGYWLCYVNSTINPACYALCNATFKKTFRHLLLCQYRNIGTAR
Alpha-2C adrenergic receptor (Homo sapiens), sequence (P18825 whole entry, looked up): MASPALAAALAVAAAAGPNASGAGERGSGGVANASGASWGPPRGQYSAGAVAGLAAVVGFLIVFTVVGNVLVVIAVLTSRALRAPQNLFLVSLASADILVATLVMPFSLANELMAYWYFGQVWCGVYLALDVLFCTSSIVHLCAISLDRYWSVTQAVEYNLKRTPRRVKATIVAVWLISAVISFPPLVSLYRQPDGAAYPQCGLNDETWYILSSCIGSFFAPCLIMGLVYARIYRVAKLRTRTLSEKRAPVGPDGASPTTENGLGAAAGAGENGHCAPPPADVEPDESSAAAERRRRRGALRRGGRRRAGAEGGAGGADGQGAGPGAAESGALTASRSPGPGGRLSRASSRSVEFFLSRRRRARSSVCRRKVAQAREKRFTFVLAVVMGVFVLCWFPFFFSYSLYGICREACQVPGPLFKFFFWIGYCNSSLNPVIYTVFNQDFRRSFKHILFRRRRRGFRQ
Voltage-gated potassium channel subunit beta-2 (Rattus norvegicus), sequence (P62483 whole entry, looked up): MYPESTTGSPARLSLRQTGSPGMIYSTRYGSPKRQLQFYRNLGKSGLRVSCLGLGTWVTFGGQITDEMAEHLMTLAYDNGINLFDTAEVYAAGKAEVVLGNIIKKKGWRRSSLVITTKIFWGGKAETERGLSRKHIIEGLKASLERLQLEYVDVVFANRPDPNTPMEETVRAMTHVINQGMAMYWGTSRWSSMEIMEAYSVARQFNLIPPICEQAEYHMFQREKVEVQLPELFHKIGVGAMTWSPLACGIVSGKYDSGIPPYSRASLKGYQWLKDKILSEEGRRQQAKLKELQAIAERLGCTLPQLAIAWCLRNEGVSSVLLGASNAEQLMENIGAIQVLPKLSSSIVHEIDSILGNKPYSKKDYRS
Dual specificity protein phosphatase 6 (Homo sapiens), sequence (Q16828 whole entry, looked up): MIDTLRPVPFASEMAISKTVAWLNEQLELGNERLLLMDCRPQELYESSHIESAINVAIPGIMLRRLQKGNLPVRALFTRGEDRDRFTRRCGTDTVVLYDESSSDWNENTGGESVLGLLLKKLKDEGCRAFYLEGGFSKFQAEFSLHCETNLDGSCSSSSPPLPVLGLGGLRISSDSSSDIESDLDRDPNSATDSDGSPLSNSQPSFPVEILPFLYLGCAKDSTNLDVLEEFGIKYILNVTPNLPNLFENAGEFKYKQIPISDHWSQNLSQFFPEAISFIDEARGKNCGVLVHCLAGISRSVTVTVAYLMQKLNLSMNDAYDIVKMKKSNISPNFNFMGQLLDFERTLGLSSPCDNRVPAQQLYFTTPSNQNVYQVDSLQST

Regarding `Cc1nnc(SCC(=O)N2CCC(C(N)=O)CC2)s1`, the cell count in [1] was 423. Besides, the inhibition is -2.2% (inactive) in [1]; -80.5% (inactive) in assay [3]; -3.95% (inactive) in assay [5]; 29.5% (inactive) in assay [11]; 7.88% (inactive) in assay [12]; 7.15% (inactive) in assay [13]. For the same compound, the inhibition of aggregation in assay [2] was -4.3% (inactive). Also, the nuclei count amounted to 87.6% in [2] and 137% in assay [3]. Also, the figures for the z-score in assay [4] (setting [14]), in assay [4] (setting [15]) and in assay [4] (setting [16]) were -1.3, -0.207 and -0.854, respectively. For the same compound, the results for the fluorescence slope in assay [6] and in [9] were -0.418 (inactive) and 0.00524 (inactive), respectively. Besides, in assay [7], the NADPH fluorescence slope was -3.7e-05 (inactive). Further, in assay [8], the slope was 0.00689 (inactive). Moreover, the result in assay [10] was inactive.
For the compound `CC1(C)Cc2c(c(-c3ccccc3)nc(N3CCCC3)c2C(N)=O)CO1`, in assay [1], the cell count was found to be 496. In addition, the inhibition in [1] is -6% (inactive); in [3] it was -130% (inactive); in assay [5], -6.59% (inactive); in assay [11], -0.193% (inactive); in assay [12], 16.5% (inactive); in assay [13], 21.4% (inactive). The inhibition of aggregation in assay [2] was 15.7% (inactive). Moreover, the nuclei count in assay [2] was 102%; in assay [3], 142%. For the same compound, the z-score was -1.1 in [4] (setting [14]), 1.34 in assay [4] (setting [15]) and -0.38 in [4] (setting [16]). Further, the fluorescence slope in assay [6] was -0.473 (inactive); in assay [9] it was 0.00451 (inactive). Also, the NADPH fluorescence slope in assay [7] was -0.000128 (inactive). Further, the slope in assay [8] is 0.0059 (inactive). Besides, the outcome in assay [10] is “inactive; toxic”.
As for `Cc1cc(C)n(CC2CC(=O)N(c3ccc(Cl)c(Cl)c3)C2=O)n1` (stereo not given), the cell count in assay [1] was 566. Also, the inhibition is -4.3% (inactive) in assay [1]; -50.6% (inactive) in [3]; 12.8% (inactive) in assay [5]; -1.93% (inactive) in assay [11]; -1.21% (inactive) in assay [12]; 6.73% (inactive) in assay [13]. In [2], the inhibition of aggregation was -16.2% (inactive). Moreover, the nuclei count amounted to 104% in [2] and 139% in [3]. Moreover, the z-score was 0.432 in assay [4] (setting [14]), -0.507 in assay [4] (setting [15]) and 0.03 in assay [4] (setting [16]). Moreover, the fluorescence slope in [6] was -0.489 (inactive); in assay [9], 0.00497 (inactive). In [7], the NADPH fluorescence slope is -5.7e-05 (inactive). Moreover, the slope in [8] is 0.0052 (inactive). Also, the call in assay [10] was inactive.
Take `CCS(=O)(=O)CCn1c([N+](=O)[O-])cnc1C`: the cell count in [1] amounted to 637. The inhibition in assay [1] is 5.5% (inactive); in assay [3], -68.3% (inactive); in [5], 27.9% (inactive); in assay [11] it was 19% (inactive); in assay [12] it was -12.7% (inactive); in [13] it was -11.5% (inactive). Further, the inhibition of aggregation in [2] was 9.6% (inactive). The nuclei count is 97.3% in assay [2] and 110% in assay [3]. Besides, the z-score amounted to 0.704 in [4] (setting [14]), 2.39 in assay [4] (setting [15]) and 0.14 in assay [4] (setting [16]). For the same compound, the fluorescence slope in assay [6] was -0.507 (inactive); in assay [9], 0.00503 (inactive). Moreover, in [7], the NADPH fluorescence slope was -8.1e-05 (inactive). Besides, the slope in assay [8] was 0.00495 (inactive). Also, the compound was called inactive in [10].
Regarding `CCSc1nc(O)c(C2OC(=O)c3c2ccc(OC)c3OC)c(=O)n1-c1ccccc1` (stereo not given), the cell count in assay [1] is 504. The inhibition in assay [1] is 5.8% (inactive); in assay [3], -157% (inactive); in [5], 1.98% (inactive); in [11], -7.19% (inactive); in assay [12], 13.8% (inactive); in assay [13], 25.6% (inactive). Besides, the inhibition of aggregation in [2] is -6.1% (inactive). Besides, the nuclei count in assay [2] came out at 108%; in assay [3], 146%. Further, the figures for the z-score in assay [4] (setting [14]), in [4] (setting [15]) and in assay [4] (setting [16]) were 0.533, 0.786 and -0.555, respectively. In addition, the fluorescence slope in assay [6] is -0.416 (inactive); in [9] it was 0.00691 (inactive). Moreover, the NADPH fluorescence slope in assay [7] is -4.4e-05 (inactive). Moreover, the slope in [8] was 0.00632 (inactive). Further, the compound was classed as inactive in assay [10].

(Values after PubChem BioAssay.)
